The record followed here is PubChem BioAssay.

For some assays here: Entries with a potency or affinity are not part of this list. Activity calls are given as the source filed them.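 How the source made its calls, unless noted: active means calcium signal cut by more than 3 SD below the full-agonist control yet still positive, in both repeats and the earlier primary screen; inactive means the rest.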

The subject of experiment [1] is TRPC4 beta (transient receptor potential cation channel C4), mouse. The experiment in a line: TRPC4 cation channel opening, retest – cell-based, Fluo4 calcium, HEK293 TRPC4beta/mu-opioid, duplicates, 10 µM, confirmation (AID 2426;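 active means fluorescence ratio normalized to control raised more than 50% in primary screen plus both repeat runs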;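 on activation: percent rise of integrated ratio over buffer wells lacking compound which define 0%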). The settings on record: Fluo4 calcium fluorescence, at 10 µM; hits give high values.
Experiment [2] relates to transient receptor potential cation channel C4 beta (TRPC4), mouse. The experiment in a line: TRPC4 cation channel opening, second retest – cell-based, second round, Fluo4, HEK293 TRPC4beta/mu-opioid, 1 µM, confirmation (AID 2461;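 active means primary screen active and over 50% activation in each of two duplicate runs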). Conditions: Fluo4 calcium fluorescence, at 1 µM; hits give high values.
Experiment [3] has as its system TRPC4 (transient receptor potential cation channel C4 beta), mouse. The experiment in a line: potentiation of DAMGO EC20 TRPC4 response – cell-based, second round, Fluo-4, HEK293 TRPC4beta/mu-opioid, 1 µM, confirmation (AID 2554;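 active means primary screen hit whose fluorescence ratio, in both repeats, exceeds the weak agonist control mean by 3 SD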). The settings on record: DAMGO EC20, Fluo-4 calcium flux, at 1 µM; hits give high values. A general note: Calcium assays in cells follow changes in intracellular calcium, usually with a dye or a luminescent sensor.

In experiment [4] the test system is TRPC4 beta (transient receptor potential cation channel C4), mouse. The experiment is described as follows: potentiation of DAMGO EC20 TRPC4 response – cell-based, Fluo-4, HEK293 TRPC4beta/mu-opioid, confirmation (AID 2555;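 active means primary screen hit whose calcium fluorescence ratio, in both repeats, exceeds the weak agonist control mean by 3 SD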). Conditions: DAMGO EC20, Fluo-4 calcium flux, at 10 µM; hits give high values.
The target in experiment [5] is Short transient receptor potential channel 4 (Mus musculus) (UniProt Q9QUQ5). The experiment is described as follows: blockers of DAMGO-evoked TRPC4 calcium flux – cell-based, Fluo4, HEK293 TRPC4beta/mu-opioid, confirmation (AID 2636). The settings on record: at 10 µM; hits give high values.
Sequence of Short transient receptor potential channel 4 (Mus musculus) (Q9QUQ5 whole entry, looked up): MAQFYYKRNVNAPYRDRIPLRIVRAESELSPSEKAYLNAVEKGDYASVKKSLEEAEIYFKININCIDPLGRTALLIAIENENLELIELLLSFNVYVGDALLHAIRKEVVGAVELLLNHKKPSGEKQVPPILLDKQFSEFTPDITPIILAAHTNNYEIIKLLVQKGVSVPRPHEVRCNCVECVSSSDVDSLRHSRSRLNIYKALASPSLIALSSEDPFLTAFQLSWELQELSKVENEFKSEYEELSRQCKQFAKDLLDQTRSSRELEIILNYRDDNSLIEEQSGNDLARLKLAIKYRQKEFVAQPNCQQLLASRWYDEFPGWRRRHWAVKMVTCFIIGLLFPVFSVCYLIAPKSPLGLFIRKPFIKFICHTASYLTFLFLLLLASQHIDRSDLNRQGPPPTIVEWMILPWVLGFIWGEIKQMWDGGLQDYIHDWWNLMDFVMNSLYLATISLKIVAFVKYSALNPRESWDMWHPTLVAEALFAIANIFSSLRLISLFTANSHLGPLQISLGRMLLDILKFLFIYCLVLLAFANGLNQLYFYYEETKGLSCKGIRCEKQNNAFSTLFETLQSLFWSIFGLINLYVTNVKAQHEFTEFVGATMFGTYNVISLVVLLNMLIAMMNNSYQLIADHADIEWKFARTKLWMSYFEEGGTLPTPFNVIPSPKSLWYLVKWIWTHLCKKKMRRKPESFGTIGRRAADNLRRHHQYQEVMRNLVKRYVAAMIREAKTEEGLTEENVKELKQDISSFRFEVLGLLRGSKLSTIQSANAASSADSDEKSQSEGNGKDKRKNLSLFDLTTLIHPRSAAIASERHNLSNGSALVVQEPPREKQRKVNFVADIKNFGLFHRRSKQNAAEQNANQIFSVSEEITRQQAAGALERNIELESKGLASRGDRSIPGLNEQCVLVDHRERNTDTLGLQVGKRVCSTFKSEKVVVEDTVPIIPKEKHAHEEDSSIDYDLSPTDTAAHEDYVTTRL
Experiment [6] shares this target. The experiment in a line: blockers of DAMGO-evoked TRPC4 calcium flux – cell-based, second round, Fluo4, HEK293 TRPC4beta/mu-opioid, 1 µM, confirmation (AID 2637;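 active means calcium signal ratio cut to more than 3 SD under the fully stimulated control mean yet still positive, in both repeats and the primary screen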;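 on inhibition: percent of integrated ratio relative to wells lacking test compound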). Conditions: at 1 µM; hits give high values.
Experiment [7] has the same target. The experiment in a line: potentiation of DAMGO-evoked TRPC4 calcium signal – cell-based, HEK293 TRPC4/mu-opioid, Fluo-4 calcium, EC20 DAMGO, dose response (AID 434941;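 active means earlier screen potentiator hit that boosts the TRPC4 ion channel at some dose, with a dose response; inactive means no potentiation, no dose response, or not a prior hit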;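 further: calcium entry triggered by an EC20 dose of DAMGO at the co-expressed mu-opioid receptor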).
Experiment [8] concerns the target Short transient receptor potential channel 6 (Mus musculus) (UniProt Q61143). The experiment is described as follows: TRPC6 blockade by TRPC4 inhibitor hits – cell-based, HEK293, membrane potential dye, duplicate, selectivity assay for TRPC4 inhibitor project, confirmation (AID 434948;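 active means active in primary screen and both duplicates, each dropping signal beyond three positive-control SD with fluorescence still positive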). Conditions: HEK293 TRPC6, membrane potential dye fluorescence, at 10 µM, stimulated with maximal-effect acetylcholine; hits give high values.

The target is the same in experiment [9]. The experiment in a line: TRPC6 opening by TRPC4 activator hits – cell-based, HEK293, membrane potential dye, duplicate, selectivity assay for TRPC4 activator project, confirmation (AID 434950;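 active means membrane potential signal rise above negative control mean plus 3 SD in both duplicates, also active in the earlier TRPC4 screen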;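 on activation: 0% = buffer only wells and 100% = acetylcholine maximal-effect wells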). The settings on record: HEK293 TRPC6, membrane potential fluorescence, at 10 µM; activation: hits give high values; outcome: activation.
The target is the same in experiment [10]. The experiment is described as follows: positive modulators of mouse TRPC6 channel – HEK293 cells, membrane potential dye, duplicate, selectivity assay for TRPC4 potentiator project, confirmation (AID 434952;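 active means compound raising the membrane signal above positive-control mean plus 3 SD in both repeats, and a primary screen hit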). Conditions: HEK293 TRPC6, membrane potential dye fluorescence, at 10 µM, maximal acetylcholine added after compound; hits give high values.
Experiment [11] addresses Short transient receptor potential channel 4 (Mus musculus) (UniProt Q9QUQ5). The experiment is described as follows: calcium flux activators in TRPC4/5HT1a cells, counter-screen for TRPC4 activator project, cell-based, second counter screen, HEK293 TRPC4/5HT1a, Fluo-4 (AID 434977;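 active means calcium signal rise above buffer-control mean plus 5 SD in both duplicates, and also a hit in the primary screen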;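 on activation: plate controls were assay buffer for no effect and maximal serotonin response for full effect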). Conditions: Fluo-4 calcium flux, at 10 µM; hits give high values.
The nature of experiment [12]: serotonin-gated TRPC4 signal block – cell-based, second counter screen, HEK293 TRPC4/5HT1a, Fluo-4, counter-screen for TRPC4 inhibitor project, confirmation (AID 434978;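 active means primary screen active whose calcium signal fell more than 3 SD beyond the full-serotonin control mean in both duplicate plates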;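 on outcome: serotonin given first at submaximal then at maximal dose after compound preincubation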). The settings on record: Fluo-4 calcium flux, at 10 µM, serotonin added to trigger calcium flux; hits give high values.
The subject of experiment [13] is TRPC4 (mouse), co-expressed with 5HT1a in HEK293. The experiment is described as follows: enhancement of serotonin-evoked TRPC4 response – cell-based, second counter screen, HEK293 TRPC4/5HT1a, Fluo-4, counter-screen for TRPC4 potentiator project, confirmation (AID 434979;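 active means signal rise over 3 SD above mean of control wells given weak agonist, in both repeats and first screen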). The settings on record: Fluo-4 calcium flux, at 10 µM, serotonin added at its EC20 dose; hits give high values. A general note: Counterscreens check selectivity or assay interference.

Experiment [14] is described as follows: nonspecific calcium rise without TRPC4 – cell-based, HEK293 mu-opioid receptor line, counter-screen for TRPC4 activator project, confirmation (AID 449723;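 active means hit in primary screen, with calcium signal over 5 SD above buffer well mean in both duplicates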;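 further: counter screen cells carry the mu-opioid receptor alone and lack TRPC4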). The settings on record: HEK293 mu-opioid cells, Fluo-4 calcium fluorescence, at 10 µM; hits give high values.
Experiment [15] is described as follows: nonspecific potentiation of DAMGO calcium response – cell-based, HEK293 mu-opioid receptor line, counter-screen for TRPC4 allosteric potentiator project, confirmation (AID 449724;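 active means calcium signal rise more than 3 SD above the low-dose agonist control mean, in both duplicate plates and the primary screen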;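 further: HEK293 cells carrying mu-opioid receptor only with no TRPC4 channel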). Conditions: HEK293 mu-opioid receptor cells, Fluo-4 calcium flux, at 10 µM, compound added before EC20 DAMGO stimulus; hits give high values.
In experiment [16] the target is Short transient receptor potential channel 4 (Mus musculus) (UniProt Q9QUQ5). The experiment is described as follows: block of DAMGO-driven TRPC4 calcium entry – cell-based, HEK293 TRPC4/mu-opioid, Fluo-4 calcium, dose response (AID 434942;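 active means primary screen inhibitor hit that blocks the TRPC4 channel at some tested dose, yielding a dose curve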).
Experiment [17] in a line: nonspecific flux increase, KCNQ1-free cells – parental CHO cells, counter-screen for KCNQ1 potentiator project (AID 493006;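 active means duplicate-averaged activation above buffer control mean plus 5 SD of those controls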). The settings on record: parental CHO-K1 cells, FluxOR thallium flux, at 10 µM; hits give high values.
Experiment [18] concerns the target Potassium voltage-gated channel subfamily KQT member 1 (Homo sapiens) (UniProt P51787). The experiment in a line: enhancement of KCNQ1 channel thallium flux – FluxOR thallium flux, CHO cells, duplicates, confirmation (AID 493007;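 active means potentiation averaged over duplicate wells exceeding buffer-only control mean by more than 3 SD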;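 further: cells depolarized by a potassium plus thallium sulfate stimulus after compound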). Conditions: KCNQ1 cell line, FluxOR thallium flux fluorescence, at 10 µM; hits give high values, % of reference activator effect, buffer zero.

Experiment [19] deals with Potassium voltage-gated channel subfamily KQT member 2 (Rattus norvegicus) (UniProt O88943). The experiment in a line: KCNQ2 thallium flux enhancement – KCNQ2-CHO-K1 cells, selectivity assay for KCNQ1 potentiator project (AID 493009;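 active means mean duplicate potentiation above the buffer control mean plus 5 SD of buffer wells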;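 further: assay conditions were tuned for KCNQ1 rather than KCNQ2 modulators; signal is max minus min fluorescence divided by baseline after thallium stimulus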). Conditions: FluxOR thallium flux fluorescence, at 10 µM; hits give high values, scaled: buffer 0, activator control 100.
Sequence of Potassium voltage-gated channel subfamily KQT member 2 (Rattus norvegicus) (O88943 whole entry, looked up): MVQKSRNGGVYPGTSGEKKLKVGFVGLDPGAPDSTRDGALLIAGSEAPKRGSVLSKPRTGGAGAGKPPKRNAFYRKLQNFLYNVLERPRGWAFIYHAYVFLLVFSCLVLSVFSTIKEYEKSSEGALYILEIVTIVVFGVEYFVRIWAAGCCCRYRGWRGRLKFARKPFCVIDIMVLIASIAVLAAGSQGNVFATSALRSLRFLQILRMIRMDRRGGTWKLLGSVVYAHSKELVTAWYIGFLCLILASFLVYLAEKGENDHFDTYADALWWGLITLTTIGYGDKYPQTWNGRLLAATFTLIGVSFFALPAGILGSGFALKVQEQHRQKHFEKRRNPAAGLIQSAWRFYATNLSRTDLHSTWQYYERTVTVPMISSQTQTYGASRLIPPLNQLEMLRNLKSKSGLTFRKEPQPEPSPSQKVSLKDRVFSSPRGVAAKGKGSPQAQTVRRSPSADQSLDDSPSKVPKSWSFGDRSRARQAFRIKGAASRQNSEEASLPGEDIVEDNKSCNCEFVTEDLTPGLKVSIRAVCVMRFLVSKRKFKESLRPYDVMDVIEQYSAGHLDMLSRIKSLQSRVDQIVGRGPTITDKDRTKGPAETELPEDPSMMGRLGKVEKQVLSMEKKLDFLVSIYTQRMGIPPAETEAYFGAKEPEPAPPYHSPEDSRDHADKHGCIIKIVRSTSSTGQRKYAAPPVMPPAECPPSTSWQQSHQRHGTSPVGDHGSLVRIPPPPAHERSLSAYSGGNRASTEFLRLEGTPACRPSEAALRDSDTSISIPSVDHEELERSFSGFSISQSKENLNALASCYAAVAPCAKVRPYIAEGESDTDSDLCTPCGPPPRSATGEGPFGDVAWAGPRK
In experiment [20] the target is Potassium voltage-gated channel subfamily KQT member 1 (Homo sapiens) (UniProt P51787). The experiment in a line: KCNQ1 activators by electrophysiology – IonWorks patch clamp, KCNQ1-CHO cells, orthogonal assay for KCNQ1 potentiator project, confirmation (AID 493184;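 active means current rise at least 3 SD above the untreated control mean in each of two repeat wells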). The settings on record: automated patch clamp current, at 10 µM; hits give high values. For orientation: In patch-clamp work, channel activity is measured electrically.
Sequence of Potassium voltage-gated channel subfamily KQT member 1 (Homo sapiens) (P51787 whole entry, looked up): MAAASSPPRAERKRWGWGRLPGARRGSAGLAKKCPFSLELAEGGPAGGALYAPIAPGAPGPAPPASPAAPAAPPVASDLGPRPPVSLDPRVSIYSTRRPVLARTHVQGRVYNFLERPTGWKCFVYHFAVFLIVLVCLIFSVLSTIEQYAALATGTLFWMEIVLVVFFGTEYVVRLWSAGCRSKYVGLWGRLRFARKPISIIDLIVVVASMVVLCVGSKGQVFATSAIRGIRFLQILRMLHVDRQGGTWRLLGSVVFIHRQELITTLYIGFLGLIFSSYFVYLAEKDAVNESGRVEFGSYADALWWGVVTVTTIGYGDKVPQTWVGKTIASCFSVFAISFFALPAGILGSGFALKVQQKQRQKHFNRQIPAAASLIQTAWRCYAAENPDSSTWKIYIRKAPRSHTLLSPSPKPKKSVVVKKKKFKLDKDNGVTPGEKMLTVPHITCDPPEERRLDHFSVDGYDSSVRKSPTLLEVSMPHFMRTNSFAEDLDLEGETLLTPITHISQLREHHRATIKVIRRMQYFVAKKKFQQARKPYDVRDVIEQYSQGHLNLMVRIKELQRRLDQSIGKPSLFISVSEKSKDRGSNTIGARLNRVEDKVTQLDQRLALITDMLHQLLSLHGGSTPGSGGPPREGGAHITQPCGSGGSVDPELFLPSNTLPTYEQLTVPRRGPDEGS

Sequence of Short transient receptor potential channel 6 (Mus musculus) (Q61143 whole entry, looked up): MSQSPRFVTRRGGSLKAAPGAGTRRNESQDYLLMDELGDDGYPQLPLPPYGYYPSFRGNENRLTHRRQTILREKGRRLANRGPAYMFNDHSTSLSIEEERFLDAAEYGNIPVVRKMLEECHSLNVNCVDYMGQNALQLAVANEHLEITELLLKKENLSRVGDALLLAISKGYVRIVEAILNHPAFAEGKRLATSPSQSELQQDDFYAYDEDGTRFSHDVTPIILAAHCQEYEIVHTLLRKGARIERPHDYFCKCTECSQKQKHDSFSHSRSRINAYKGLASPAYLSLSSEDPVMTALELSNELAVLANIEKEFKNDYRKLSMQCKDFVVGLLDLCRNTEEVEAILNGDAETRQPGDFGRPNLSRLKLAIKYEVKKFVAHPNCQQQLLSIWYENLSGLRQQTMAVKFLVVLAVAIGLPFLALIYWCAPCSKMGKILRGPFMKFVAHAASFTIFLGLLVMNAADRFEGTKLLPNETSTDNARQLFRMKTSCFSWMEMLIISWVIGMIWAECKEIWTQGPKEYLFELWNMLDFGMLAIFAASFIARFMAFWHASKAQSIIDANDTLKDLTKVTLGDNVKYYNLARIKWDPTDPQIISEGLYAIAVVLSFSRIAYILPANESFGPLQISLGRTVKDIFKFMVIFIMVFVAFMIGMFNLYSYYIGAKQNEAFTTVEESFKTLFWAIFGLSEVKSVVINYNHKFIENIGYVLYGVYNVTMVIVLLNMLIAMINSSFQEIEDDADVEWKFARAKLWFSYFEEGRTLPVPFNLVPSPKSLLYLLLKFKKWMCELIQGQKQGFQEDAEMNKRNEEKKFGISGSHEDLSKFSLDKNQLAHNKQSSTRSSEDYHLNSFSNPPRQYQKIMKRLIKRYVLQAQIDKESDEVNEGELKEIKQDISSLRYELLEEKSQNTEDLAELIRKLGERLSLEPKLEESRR

By inhibition is commonly meant how much of the control response was suppressed. With `O=C(NC1CC1)C1=C[C@H](C2CCCCC2)C[C@H](OCc2ccc(CO)cc2)O1`, the activation in [1] is 337% (active); in [9] it was 41% (active); in experiment [11], 131% (active). For the same molecule, the result in experiment [2], in experiment [3], in experiment [4], in [6], in experiment [7] and in experiment [8] was inactive. Moreover, the outcome in experiment [10], in [13], in experiment [14] and in experiment [15] was inactive. Also, the inhibition in experiment [5] is 75% (active); in experiment [12] it was 9.94% (active).
As for `CCOc1ccccc1OCC(=O)Nc1cc(S(=O)(=O)N2CCCCC2)ccc1N1CCN(CC)CC1`, the activation in experiment [1] is 195% (active); in experiment [11], 45% (active). For the same molecule, the outcome in experiment [2], in experiment [3], in [4], in experiment [5], in [6] and in [7] was inactive. Besides, the result in experiment [16], in experiment [8], in experiment [9], in experiment [10], in [12] and in [13] was inactive. In addition, the result in experiment [14], in [15], in experiment [17], in experiment [18], in experiment [19] and in experiment [20] was inactive.
On to `COc1cccc(CC2(CO)CCCN(Cc3ccccc3-c3ccco3)C2)c1` (stereo not given), for which the result in [1], in experiment [2], in experiment [3], in experiment [4], in experiment [5] and in experiment [7] was inactive. Also, the molecule was classed as inactive in experiment [8], in experiment [10], in experiment [11], in experiment [12], in experiment [13] and in experiment [14]. Further, the result in experiment [15] was inactive. For the same molecule, in [6], the inhibition was 42% (active). The activation in experiment [9] was 47% (active).
With `CC1CC(C)(C)N(C(=O)CN2C(=O)c3ccccc3C2=O)c2ccccc21` (stereo not given), the activation in [1] was 149% (active); in experiment [9], 51.5% (active); in experiment [11], 23.1% (active); in experiment [14], 62.6% (active). Moreover, the result in experiment [2], in [3], in [4], in experiment [6], in [7] and in [8] was inactive. Also, the outcome in experiment [10], in experiment [12], in [13] and in experiment [15] was inactive. Also, the inhibition in [5] is 73% (active).
With `COc1ccc2nc(NS(=O)(=O)c3ccc(NC(C)=O)cc3)sc2c1`, the result in [1], in experiment [2], in [3], in [4], in experiment [6] and in experiment [7] was inactive. For the same molecule, the call in [8], in experiment [10], in experiment [11], in experiment [12], in experiment [13] and in experiment [14] was inactive. Further, in experiment [15], the outcome was inactive. The inhibition in experiment [5] was 73% (active). Moreover, in experiment [9], the activation is 37.5% (active).
Take `CCNC(=S)N1CCC(C(O)(c2ccccc2)c2ccccc2)CC1`: the activation in [1] was 117% (active); in [9], 41.5% (active). Besides, the result in [2], in experiment [3], in experiment [4], in experiment [6], in [7] and in experiment [8] was inactive. The result in [10], in experiment [11], in [12], in experiment [13], in [14] and in [15] was inactive. In addition, the inhibition in experiment [5] was 96% (active).
Regarding `Cc1ccc(S(=O)(=O)Nc2cccc(C(=O)NCC(c3ccco3)N3CCCC3)c2)cc1F` (stereo not given), the activation in [1] was 58% (active); in [9], 31.5% (active). In addition, the result in [2], in experiment [3], in [4], in experiment [5], in experiment [7] and in experiment [8] was inactive. Moreover, the result in experiment [10], in [11], in experiment [12], in experiment [13], in [14] and in experiment [15] was inactive. Also, the inhibition in [6] was 67% (active).
For `Cc1onc(-c2ccccc2)c1C(=O)NNC(=S)NC(=O)/C=C/c1ccccc1`, the result in [1], in experiment [2], in [3], in experiment [4], in experiment [6] and in experiment [7] was inactive. In addition, the result in [8], in experiment [10], in [13] and in experiment [15] was inactive. For the same molecule, the inhibition was 77% (active) in experiment [5] and 19.2% (active) in experiment [12]. Moreover, the activation in experiment [9] is 32.5% (active); in experiment [11] it was 39.7% (active); in experiment [14], 14.8% (active).
Take `CCCCC(c1nnnn1CC1CCCO1)N1CCN(Cc2ccccc2)CC1` (stereo not given): the outcome in [1], in experiment [2], in experiment [3], in experiment [4], in experiment [6] and in experiment [7] was inactive. Further, the result in experiment [8], in experiment [10], in experiment [11], in experiment [12], in experiment [13] and in [14] was inactive. Further, the result in experiment [15] was inactive. The inhibition in experiment [5] was 84% (active). Moreover, the activation in experiment [9] was 64.5% (active).
As for `Cc1ccccc1Nc1nc(NCc2ccco2)c2ccccc2n1`, the outcome in experiment [1], in experiment [2], in experiment [3], in experiment [4], in experiment [5] and in experiment [7] was inactive. Further, the call in experiment [9], in [10], in experiment [11], in experiment [13], in [14] and in [15] was inactive. The results for the inhibition in experiment [6], in [8] and in experiment [12] were 41% (active), 43.5% (active) and 36.9% (active), respectively.
